Values joined by “and” are separate entries in the source; they are usually repeats but may differ in a detail not shown here. Equal entries are not always repeated. About 2,000 (36%) of roughly 5,500 compounds were called active. Roughly 18% stayed inconclusive and do not appear here. Rule as the data show it: active = normalized growth mostly below about 0.91 (no sharp cut-off); inconclusive = no clear call, values can overlap the other calls; inactive = mostly above about 0.92. This is one part of the list.
Experiment: chemical genetic growth profiling, strain panel (AID 1159580);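 also: tested at 20 µM; growth read once vehicle control cultures reached saturation at 30 °C; 1 = growth at the plate median or of vehicle wells; lower values mean less growth of the strain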
Details: S. cerevisiae deletion strains, growth OD
[1] = locus YHR030C, strain SLT2, stronger effect = lower value
[2] = locus YHR079C, strain IRE1, stronger effect = lower value
[3] = locus YJL095W, strain BCK1, stronger effect = lower value
[4] = locus YJR066W, strain TOR1, stronger effect = lower value
[5] = locus YLR113W, strain HOG1, stronger effect = lower value
[6] = locus YNL183C, strain NPR1, stronger effect = lower value
[7] = locus YOR231W, strain MKK1, stronger effect = lower value
[8] = locus YPL256C, strain CLN2, stronger effect = lower value

Measured: normalized growth

COc1cc(O)c(C)c(O)c1
active: locus YKL009W, strain mrt4, stronger effect = lower value 1.16 [resistant]
inactive: locus YAL013W, strain DEP1, stronger effect = lower value 0.999 | locus YAL021C, strain ccr4, stronger effect = lower value 1.03 | locus YAL026C, strain drs2, stronger effect = lower value 1.02 | locus YAL030W, strain snc1, stronger effect = lower value 1.02 | locus YBL061C, strain skt5, stronger effect = lower value 1.01 | locus YBR009C, strain hhf1, stronger effect = lower value 1.02 | locus YBR021W, strain FUR4, stronger effect = lower value 0.995 | locus YBR023C, strain chs3, stronger effect = lower value 1.02 | locus YBR171W, strain sec66, stronger effect = lower value 1.03 | locus YBR229C, strain ROT2, stronger effect = lower value 0.998 | locus YBR231C, strain swc5, stronger effect = lower value 1.01 | locus YBR279W, strain paf1, stronger effect = lower value 1.01 | locus YCL011C, strain gbp2, stronger effect = lower value 1 | locus YCL016C, strain dcc1, stronger effect = lower value 1 | locus YCL029C, strain bik1, stronger effect = lower value 1.04 | locus YCL061C, strain MRC1, stronger effect = lower value 1.01 | locus YCL069W, strain vba3, stronger effect = lower value 1.01 | locus YCR088W, strain abp1, stronger effect = lower value 1.01 | locus YDL005C, strain med2, stronger effect = lower value 1.01 | locus YDL035C, strain GPR1, stronger effect = lower value 1.01 | locus YDL040C, strain nat1, stronger effect = lower value 1.01 | locus YDL074C, strain BRE1, stronger effect = lower value 1.02 | locus YDL101C, strain DUN1, stronger effect = lower value 1.01 | locus YDL134C, strain PPH21, stronger effect = lower value 1 | locus YDL185W, strain tfp1, stronger effect = lower value 1.02 | locus YDL192W, strain arf1, stronger effect = lower value 1 | locus YDR001C, strain nth1, stronger effect = lower value 1.01 | locus YDR069C, strain doa4, stronger effect = lower value 1.01 | locus YDR101C, strain arx1, stronger effect = lower value 1 | locus YDR137W, strain rgp1, stronger effect = lower value 1.05 | locus YDR150W, strain NUM1, stronger effect = lower value 0.995 | locus YDR159W, strain sac3, stronger effect = lower value 1.01 | locus YDR162C, strain NBP2, stronger effect = lower value 1.02 | locus YDR195W, strain ref2 1.02 | locus YDR297W, strain sur2, stronger effect = lower value 1.01 | locus YDR318W, strain mcm21, stronger effect = lower value 1.01 | locus YDR334W, strain swr1, stronger effect = lower value 1.02 | locus YDR335W, strain msn5, stronger effect = lower value 1.04 | locus YDR388W, stronger effect = lower value 1 | locus YDR392W, strain spt3, stronger effect = lower value 1.03 | locus YDR502C, strain sam2, stronger effect = lower value 1.04 | locus YEL003W, strain gim4, stronger effect = lower value 1.03 | locus YEL037C, strain rad23, stronger effect = lower value 1.02 | locus YEL061C, strain CIN8 (second series), stronger effect = lower value 1.02 | locus YEL061C, strain CIN8, stronger effect = lower value 1 | locus YER015W, strain faa2, stronger effect = lower value 1 | locus YER016W, strain bim1, stronger effect = lower value 1.02 | locus YER110C, stronger effect = lower value 1.01 | locus YER111C, strain swi4, stronger effect = lower value 1.01 | locus YER155C, strain BEM2 (second series), stronger effect = lower value 1.04 | locus YER155C, strain BEM2, stronger effect = lower value 0.999 | locus YER167W, strain BCK2, stronger effect = lower value 1 | locus YFR010W, strain ubp6, stronger effect = lower value 1.02 | locus YGL078C, strain dbp3, stronger effect = lower value 1.03 | locus YGL086W, strain mad1, stronger effect = lower value 1.01 | locus YGL167C, strain pmr1, stronger effect = lower value 1.01 | locus YGL173C, strain kem1, stronger effect = lower value 1.02 | locus YGL227W, strain vid30, stronger effect = lower value 1.01 | locus YGL240W, strain doc1, stronger effect = lower value 0.977 | locus YGL248W, strain PDE1, stronger effect = lower value 1.03 | locus YGL253W, strain hxk2, stronger effect = lower value 1.02 | locus YGR135W, strain pre9, stronger effect = lower value 1.02 | locus YGR252W, strain gcn5, stronger effect = lower value 0.973 | locus YHR013C, strain ard1, stronger effect = lower value 1.01 | locus YHR027C, strain rpn1, stronger effect = lower value 1.01 | [1] 0.997 and 0.992 | locus YHR079C, strain IRE1 (second series), stronger effect = lower value 1.01 | [2] 0.996 | locus YHR094C, strain hxt1, stronger effect = lower value 1.01 | locus YHR129C, strain ARP1, stronger effect = lower value 1.01 | locus YHR142W, strain chs7, stronger effect = lower value 1.02 | locus YHR200W, strain rpn10, stronger effect = lower value 1.02 | locus YIL066C, strain RNR3, stronger effect = lower value 1.02 | locus YIL073C, strain SPO22, stronger effect = lower value 1.13 | locus YIL125W, strain kgd1, stronger effect = lower value 1.02 | locus YIR030C, strain dcg1, stronger effect = lower value 1.01 | locus YJL092W, strain hpr5, stronger effect = lower value 1.01 | locus YJL095W, strain BCK1 (second series), stronger effect = lower value 1.01 | [3] 1.01 and 1 | locus YJL115W, strain asf1, stronger effect = lower value 1.01 | locus YJL129C, strain trk1, stronger effect = lower value 1.05 | locus YJL134W, strain LCB3, stronger effect = lower value 1 | locus YJL154C, strain vps35, stronger effect = lower value 1.01 | locus YJL164C, strain tpk1, stronger effect = lower value 1.03 | locus YJL166W, strain qcr8, stronger effect = lower value 1 | locus YJL168C, strain set2, stronger effect = lower value 1.01 | locus YJL187C, strain SWE1 (second series), stronger effect = lower value 1.01 | locus YJL187C, strain SWE1, stronger effect = lower value 1.01 | locus YJR043C, strain POL32, stronger effect = lower value 1.02 | [4] 0.906 | locus YJR075W, strain HOC1, stronger effect = lower value 1 | locus YKL068W, stronger effect = lower value 1.01 | locus YKL085W, strain MDH1 (second series), stronger effect = lower value 1.02 | locus YKL085W, strain MDH1, stronger effect = lower value 1.02 | locus YKL160W, strain elf1, stronger effect = lower value 1.01 | locus YKL190W, strain CNB1, stronger effect = lower value 0.998 | locus YKR001C, strain vps1, stronger effect = lower value 1.02 | locus YKR026C, strain gcn3, stronger effect = lower value 0.995 | locus YKR091W, strain srl3, stronger effect = lower value 1.01 | locus YLL001W, strain dnm1, stronger effect = lower value 1.01 | locus YLL026W, stronger effect = lower value 1.01 | locus YLL041C, strain sdh2, stronger effect = lower value 1.01 | locus YLR027C, strain aat2, stronger effect = lower value 1.01 | locus YLR039C, strain RIC1, stronger effect = lower value 1.02 | locus YLR058C, strain SHM2, stronger effect = lower value 1.01 | locus YLR102C, strain apc9, stronger effect = lower value 1.01 | [5] 0.975 | locus YLR221C, strain rsa3, stronger effect = lower value 1.01 | locus YLR258W, strain gsy2, stronger effect = lower value 1.02 | locus YLR262C, strain YPT6 (second series), stronger effect = lower value 1.01 | locus YLR262C, strain YPT6, stronger effect = lower value 1.05 | locus YLR268W, strain sec22, stronger effect = lower value 1.02 | locus YLR320W, strain mms22, stronger effect = lower value 1.02 | locus YLR330W, strain CHS5, stronger effect = lower value 1 | locus YLR342W, strain FKS1 (second series), stronger effect = lower value 1 | locus YLR342W, strain FKS1, stronger effect = lower value 1.02 | locus YLR357W, strain rsc2, stronger effect = lower value 1.02 | locus YLR370C, strain arc18, stronger effect = lower value 1.02 | locus YLR371W, strain rom2, stronger effect = lower value 1.01 | locus YLR384C, strain iki3, stronger effect = lower value 1.03 | locus YLR418C, strain cdc73, stronger effect = lower value 1.02 | locus YML016C, strain PPZ1, stronger effect = lower value 1.01 | locus YML032C, strain rad52, stronger effect = lower value 1 | locus YML120C, strain ndi1, stronger effect = lower value 0.97 | locus YML124C, strain tub3, stronger effect = lower value 1.01 | locus YMR058W, strain fet3, stronger effect = lower value 1.01 | locus YMR078C, strain ctf18, stronger effect = lower value 1.03 | locus YMR125W, strain sto1, stronger effect = lower value 1.04 | locus YMR129W, stronger effect = lower value 1.02 | locus YMR205C, strain PFK2, stronger effect = lower value 1.01 | locus YMR223W, strain ubp8, stronger effect = lower value 1.02 | locus YMR231W, strain pep5, stronger effect = lower value 1.02 | locus YMR307W, strain GAS1, stronger effect = lower value 1.01 | locus YNL067W, strain RPL9B, stronger effect = lower value 1.01 | locus YNL071W, strain lat1, stronger effect = lower value 1.03 | [6] 0.92 | locus YNL209W, strain ssb2, stronger effect = lower value 1.03 | locus YNL233W, strain BNI4, stronger effect = lower value 1.01 | locus YNL248C, strain rpa49, stronger effect = lower value 1.04 | locus YNL250W, strain rad50, stronger effect = lower value 1.03 | locus YNL271C, strain bni1, stronger effect = lower value 1.03 | locus YNL298W, strain CLA4, stronger effect = lower value 1.03 | locus YNL307C, strain MCK1, stronger effect = lower value 1.03 | locus YNL322C, strain KRE1 (second series), stronger effect = lower value 1.02 | locus YNR049C, strain mso1, stronger effect = lower value 1.01 | locus YNR052C, strain pop2, stronger effect = lower value 1.01 | locus YOL006C, strain TOP1, stronger effect = lower value 1.19 | locus YOL012C, strain htz1 0.903 | locus YOL147C, strain pex11, stronger effect = lower value 1.02 | locus YOR001W, strain rrp6, stronger effect = lower value 1.02 | locus YOR061W, strain CKA2, stronger effect = lower value 1.01 | locus YOR069W, strain VPS5, stronger effect = lower value 1.01 | locus YOR070C, strain gyp1, stronger effect = lower value 1.01 | locus YOR080W, strain dia2, stronger effect = lower value 1.02 | locus YOR083W, strain WHI5, stronger effect = lower value 1.01 | locus YOR106W, strain vam3, stronger effect = lower value 0.998 | locus YOR136W, strain idh2, stronger effect = lower value 1.02 | locus YOR144C, strain elg1, stronger effect = lower value 1.01 | locus YOR184W, strain ser1, stronger effect = lower value 1.02 | [7] 1.01 | locus YOR265W, strain rbl2, stronger effect = lower value 1.01 | locus YOR270C, strain vph1, stronger effect = lower value 1.05 | locus YOR290C, strain snf2, stronger effect = lower value 0.988 | locus YOR316C, strain cot1, stronger effect = lower value 1.01 | locus YPL051W, strain arl3, stronger effect = lower value 1.02 | locus YPL078C, strain atp4, stronger effect = lower value 1.03 | locus YPL106C, strain sse1, stronger effect = lower value 1.01 | locus YPL240C, strain hsp82, stronger effect = lower value 1.02 | locus YPL241C, strain CIN2, stronger effect = lower value 1 | [8] 0.985 | locus YPR119W, strain clb2, stronger effect = lower value 1.01 | locus YPR141C, strain kar3, stronger effect = lower value 1.01 | locus YPR163C, strain tif3, stronger effect = lower value 1.03 | locus YPR167C, strain met16, stronger effect = lower value 1.03 | strain wtn01, stronger effect = lower value 1.02

COc1cc(O)cc(O)c1C(C)=O
inactive: [1] 0.969 | [2] 0.981 | [3] 0.984 | [4] 0.916 | [5] 0.971 | [6] 0.907 | [7] 0.985 | [8] 0.97
